AMA1-RON2 inh: inhibitors of Plasmodium falciparum AMA1-RON2 interaction | AlphaScreen AMA1-biotinylated RON2 peptide binding | Potency, µM (series often up to 58.2 µM), for inactives: top-dose activity change, negative = inhibition, actives largely listed as inhibitors | 360,000 tested, 0.2% active | AID 720542;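 note: potency is the fitted concentration of half-maximal effect; 0% = vehicle wells and -100% = peptide control; nearly all actives have a fitted effect of over 45% in size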
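AMA1 (3D7) with his tag at 25 nM final met compounds first, then biotinylated RON2 peptide at 25 nM; detection used donor plus acceptor beads, 10 µg/mL apiece, read by AlphaScreen after 30 min at room temperature.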
Pf growth 96h: P. falciparum growth inhibition at 96 hours. P. falciparum luciferase reporter growth, 96 h. 320,000 tested, 6.9% active. Potency, µM (series often up to 28.7 µM), for inactives: at the highest dose activity change, negative = inhibition, actives largely listed as inhibitors. AID 504834; note: potency is the fitted concentration of half-maximal effect; % is set by controls: 0 for no effect and ±100 for the full control effect
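96 h incubation, 37 C, 5% CO2, of luciferase-reporter P. falciparum-infected RBCs (2% hematocrit, 0.05% parasitemia final) with test compounds; endpoint luminescence.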
Shiga inhibitor: inhibitors of Shiga toxin in Vero cells. Vero cells, Shiga toxin protein synthesis inhibition reporter. inhibition, % at 38.7 µM. 290,000 tested, 9.2% active. AID 2315; in the data active = inhibition mostly above about 28%, no sharp cut-off; inactive = mostly below about 43%; note: 0% is about no effect
HCV inhibitor: HCV inhibition | Huh7.5.1 HCVcc-Cre infection, luciferase reporter, 44 h | Potency, µM (top dose mostly 41.8 µM), inactives show top-dose activity change, negative = inhibition, actives largely listed as inhibitors | 340,000 tested, 3.4% active | AID 651820; note: potency is the fitted concentration of half-maximal effect; % is set by controls: 0 for no effect and ±100 for the full control effect
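Cells (1,000/well) were plated 4 h before compound, then infected with HCVcc-Cre virus (~0.5 moi). After 44 h further culture, infection was read as luciferase luminescence following a 15 min substrate incubation at room temperature.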
CHX counter: affects cycloheximide protein synthesis inhibition readout, counter-screen. max response, %. 300,000 tested, 12% active. AID 2314. cell reporter, cycloheximide protein synthesis inhibition counterscreen; in the data active = max response mostly above about 13%, no sharp cut-off; inactive = mostly below about 14%; note: read at 38.3 µM for the half of the compounds with a filed dose; 0% is about no effect
Pf growth 48h: inhibits P. falciparum growth in the first generation, 48 h. P. falciparum luciferase growth in erythrocytes, 48 h. Potency, µM (doses to about 28.7 µM), for the others: at the top dose activity change, negative = inhibition, most hits filed as inhibitors. 310,000 tested, 5.9% active. AID 504832; note: potency is the fitted concentration of half-maximal effect; % is set by controls: 0 for no effect and ±100 for the full control effect
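Luciferase-expressing parasites in RBCs, 2% Hct / 0.1% parasitemia final; RPMI 1640 + 0.5% Albumax; 37 C, 5% CO2, one generation; luminescence read-out, lower signal = inhibition.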
Starred values were filed as active, the others as inactive; i = inactive; ? = inconclusive; / = no result shown; [ ] = dose if it differs, or a comment. Only some compounds are listed: those with a hit (about 21% of all), similar ones and a draw of the others. Unless noted, calls come from the whole dose curve; as a rule, active = well fitted curve in the direction sought with a large enough effect; inconclusive = small, poorly fitted or top-dose-only effect, or another doubt; inactive = no such curve, though single readings can be large; an effect the other way counts as inactive or inconclusive.

SMILES | AMA1-RON2 inh | Pf growth 96h | Shiga inhibitor | HCV inhibitor | CHX counter | Pf growth 48h
COc1ccc(N)cc1-n1c(C)ccc1C | -5% | 35% | 37* | 0.71µM* | 25* | ?
Cc1cccc(C)c1NC(=S)NC(=O)c1cccc(Cl)c1 | 71% | / | / | / | / | /
Cc1cccc(NC(=O)/C(C#N)=C/c2ccccc2O)n1 | 1% | 8% | 78* | 0% | 40* | 2%
O=C(Nc1cccc(-c2nnc(-c3ccccc3)o2)c1)c1ccco1 | -3% | ? | 11 | 2% | 6 | 0%
O=C(Nc1cccc(-c2nc3ccccc3o2)c1)c1cc([N+](=O)[O-])ccc1N1CCOCC1 | / | / | 11 | / | 1 | /
C=CC(=O)Nc1ccc(Br)cc1 | 18% | / | -16 | 7% | -1 | -11%
Cc1ccc(N/C(N)=N/c2nc(C)cc(C)n2)cc1 | 13% | 33% | -11 | 10% | -3 | ?
COc1ccc(-n2c(C)cc(C(=O)COC(=O)c3ccc(O)cc3O)c2C)cc1 | -2% | 12µM* | / | 10µM* | / | 7.4µM*
CCN(CC)c1ccc(/C=N/OCC(=O)Nc2cccc(C)c2)cc1 | ? | 38% | 28 | -24% | 7 | 20%
CCC(=O)Nc1ccc2c(c1)OC[C@@H](C)N(Cc1ccccc1F)C[C@@H](C)[C@@H](OC)CN(C)C2=O | -5% | / | / | / | / | /
C/C(=N/N=C(/C)c1cccs1)c1cccs1 | -5% | 2% | 73* | -2% | 31* | 159%
COc1ccc(N(CC(=O)NCCSCc2ccc(C)cc2)S(=O)(=O)c2ccccc2)cc1 | -6% | ? | -6 | ? | 0 | -17%
COc1ccc(COC(=O)C2=C(C)NC(=O)NC2c2ccc(OC)c(OC)c2)cc1 (centres undefined) | -5% | 191% | -16 | -14% | -3 | ?
Cc1ccc(Cl)cc1NC(=S)N(Cc1ccccc1)Cc1cccnc1 | 9% | -28% | -1 | ? | -2 | 10µM*
Cc1ccc2c(c1)COc1c3ccc(C(=O)N[C@@H](CO)C(C)C)cc3nn1-2 | 12% | 226% | 74* | ? | 55* | 184%
O=C(Nc1ccc2[nH]c(=O)[nH]c2c1)c1ccc([N+](=O)[O-])o1 | -3% | 12µM* | / | 10µM* | / | ?
O=C(C=Cc1ccccc1Cl)c1ccccc1 | 11% | / | / | 3% | / | /
O=c1c2ccccc2nnn1CSc1ccccc1 | 6% | i | 92* | 5% | 45* | 234%
CCc1ccc(NC(=O)[C@@H](NC(=O)[C@@H]2Cc3ccccc3CN2)C(C)CC)cc1 (some centres undefined) | 10% | ? | 20 | -6% | 16* | 7.4µM*
CCOC(=O)C1CCCN(C(=O)/C=C/c2ccccc2)CC1 (centres undefined) | -2% | / | / | / | / | /
CCOc1ccc(CCNC(=O)c2cccc(C#N)c2)cc1OCC | 0% | ? | -7 | ? | 5 | 10µM*
CC(=O)Nc1ccc(C(=O)N(C)C(C(=O)Nc2ccc(C)cc2)c2ccccn2)cc1 (centres undefined) | 15% | -22% | 5 | 26% | -4 | -13%
COc1ccc(OC)c(CNC(=O)Cc2c(C(=O)O)[nH]c3ccccc23)c1 | -20% | 9.3µM* | -8 | 3% | 1 | 1%
O=C(Cc1ccc(Cl)cc1)Nc1ccncc1 | 2% | -6% | 9 | 10µM* | 1 | 4%
OCCn1c(-c2ccc3c(c2)OCO3)csc1=Nc1ccccc1 | ? | 4% | 46* | ? | 37* | -7%
SMILES | AMA1-RON2 inh | Pf growth 96h | Shiga inhibitor | HCV inhibitor | CHX counter | Pf growth 48h
CCCC(=O)c1ccc(N2CCOCC2)c(F)c1 | 0% | 21% | 68* | -6% | 38* | 47%
O=C(Nc1ccccc1)C1=C[C@H](C2CCCCC2)C[C@H](OCc2ccc(CO)cc2)O1 | -23% | ? | 55* | -5% | 43* | ?
CCOC(=O)c1nnc2cc(C)nn2c1C | -13% | 2% | -1 | 19% | 0 | 11%
Cc1oc2c(CN3CCOCC3)c(O)ccc2c(=O)c1-c1ccc(Br)cc1 | -17% | 13µM* | 0 | 6% | -2 | 4.1µM*
COCCCNC(=O)c1cc(Sc2nnc(C)s2)nc2ccccc12 | 37% | 3% | -4 | -27% | -2 | -51%
CCN(CC)S(=O)(=O)c1ccc(NC(=O)COC(=O)c2ccc(NC(=O)CC#N)cc2)cc1 | -1% | 51%[1.15 µM] | -6 | -1% | -1 | 0%
Cc1cccnc1N(C(=O)Nc1cccc(Cl)c1)C1=NCC(C)(C)S1 | 30% | ? | 12 | 21% | -1 | ?
CCCOc1ccc(NC(=O)c2cc3cc(C)ccc3[nH]2)cc1 | -2% | 12µM* | -6 | -9% | 0 | -10%
C[C@H]1CN=C(N(C)C)N1CCCCc1ccccc1 | 0% | ? | / | -5% | / | ?
O=C(CN1C(=O)NC(c2ccccc2)(c2ccccc2)C1=O)NCC(=O)Nc1ccc(F)cc1 | -3%[11.6 µM] | -19% | / | -6% | / | ?
CCS(=O)(=O)N1Cc2ccccc2CC1C(=O)Nc1nccs1 (centres undefined) | 29% | 130% | 25* | 8% | 30* | 111%
COCCN1C(=O)CCC1(C)C(=O)NC1CCCCC1 (centres undefined) | 5% | / | / | / | / | /
Cc1ccc(S(=O)(=O)/N=C(\CCl)N2CCOCC2)cc1 | 3% | ? | 1 | 10µM* | -2 | 13µM*
CN1c2ccsc2/C(=N/Nc2ccc(F)cc2)CS1(=O)=O | -21% | ? | 54 | ? | 27* | ?
COc1cccc(-c2noc(C3CCCN(C(=O)c4ccc(F)cc4F)C3)n2)c1 (centres undefined) | 3% | 270% | 31 | -15% | 1 | 11%
Nc1n[nH]c(N)c1N=Nc1ccc(F)cc1 | 41% | 10% | 23 | 12% | 33* | 74%
S=C(Nc1ccccc1)N1CCN(C(=S)Nc2ccccc2)CC1 | / | 5.2µM* | -9 | / | -2 | 0%
CCN1CCN(C(=O)c2ccc(S(=O)(=O)Nc3ccccc3)cc2)CC1 | 12% | 44% | / | 22% | / | ?
Cc1ccc(CNCC(O)c2ccccc2)s1 (centres undefined) | 17% | 123% | 5 | 22% | 14* | 12µM*
